According to PubChem BioAssay (NCI):
Compounds without any hit were thinned out: in the full panel of roughly 83,000, 20% have a hit.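 Negative percent growth values reflect cell death: -40 means 40% of the cells present at the start died, and -100 means all died.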 Unmarked numbers belong to inactive results. Activity calls are given as the source filed them. The calls were made as follows: active = growth percent below 10; inactive = the rest.

Assays:
Experiment in all cases: NCI-60 one-dose screen, 48 h (100 = growth as untreated, 0 = no growth, -100 = all killed)
[1] = tested on: SR leukemia; details: 10 µM unless noted
[2] = tested on: RPMI-8226 leukemia; details: 10 µM unless noted
[3] = tested on: OVCAR-8 ovarian; details: 10 µM unless noted
[4] = tested on: OVCAR-5 ovarian; details: 10 µM unless noted
[5] = tested on: SK-OV-3 ovarian; details: 10 µM unless noted
[6] = tested on: IGROV1 ovarian; details: 10 µM unless noted
[7] = tested on: OVCAR-3 ovarian; details: 10 µM unless noted
[8] = tested on: HS 578T breast; details: 10 µM
[9] = tested on: NCI/ADR-RES ovarian; details: 10 µM unless noted
[10] = tested on: T-47D breast; details: 10 µM unless noted
[11] = tested on: BT-549 breast; details: 10 µM unless noted
[12] = tested on: MDA-MB-435 melanoma; details: 10 µM unless noted
[13] = tested on: SW-620 colon; details: 10 µM unless noted
[14] = tested on: MCF7 breast; details: 10 µM unless noted
[15] = tested on: HCT-116 colon; details: 10 µM unless noted
[16] = tested on: HCC-2998 colon; details: 10 µM unless noted
[17] = tested on: KM12 colon; details: 10 µM unless noted
[18] = tested on: OVCAR-4 ovarian; details: 10 µM unless noted

Row | SMILES | growth [1] | growth [2] | growth [3] | growth [4] | growth [5] | growth [6] | growth [7] | growth [8] | growth [9] | growth [10] | growth [11] | growth [12] | growth [13] | growth [14] | growth [15] | growth [16] | growth [17] | growth [18] [%]
1 | O=c1[nH]cnc2nc[nH]c12 | 48.8% | 93.5% | 76.9% | 98.5% | 121% | 109% | 174% | 123% | 97.8% | 111% | 105% | 93.5% | 105% | 95.4% | 98.1% | 101% | 196% | 
2 | CC(C)(C)CC(C)(C)NCc1cc(C(C)(C)C)cc(CNC(C)(C)CC(C)(C)C)c1O | 1.23% (active) | 8.02% (active) | 86.4% | 68.6% | 81.3% | 61.1% | 79.2% | 67.6% | 55% | 14.5% |  | 81.5% | 75.3% | 31.6% | 26.1% | 31.1% | 75% | 
3 | COc1ccc(NC(=O)c2ccc(C(F)(F)F)nc2Nc2ccc(Cl)cc2C)cc1Cl | 23.6% | -17.9% (active) | 15.6% | 10.1% | 45.4% | 27% | 15.5% | 10.8% | 13.3% | 21.8% | 19% | 18.6% | 13.4% | 9.61% (active) | 3.71% (active) | 16.7% | 24.3% | 
4 | COc1cccc(CC(C)=C(c2ccc(OCCCN(C)C)cc2)c2ccc(OCCCN(C)C)cc2)c1 | -49.1% (active) | -53.9% (active) | -78.7% (active) | -86.5% (active) | -88.6% (active) | -82.6% (active) | -89.9% (active) | -41.4% (active) | -70% (active) | -68.2% (active) | 55.3% | -91.7% (active) | -80.1% (active) | -73.6% (active) | -75.6% (active) | -71% (active) | -83% (active) | 
5 | COc1ccc(/C(=C\c2ccc3c(c2)OCO3)C(=O)Nc2nc3ccccc3s2)cc1 | 81.7% | 94.5% | 102% | 93.6% | 97.8% | 103% | 98.5% | 110% | 100% | 86.1% | 103% | 99.1% | 108% | 107% | 85.4% | 109% | 101% | 
6 | CCOC(=O)c1ccc(N(CCC(=O)O)C(C)=O)cc1 | 129% | 110% | 104% | 102% | 114% | 103% | 120% | 114% | 109% | 112% | 94.9% | 122% | 106% | 99.9% | 104% | 113% | 117% | 
7 | C/C(CC(=O)NNc1ccc([N+](=O)[O-])cc1)=N\Nc1ccc([N+](=O)[O-])cc1 | 46.9% | 72.1% | 81.3% | 48.8% | 90.6% | 78.3% | 73.7% | 86.2% | 49.7% | 50% | 99.6% | 35.4% | 48.6% | 83.8% | 47.3% | 74.5% | 25.4% | 
8 | CCCC(CCC)NCC(O)c1cc(-c2ccc(C(F)(F)F)cc2)nc(C(F)(F)F)c1 (stereo unspecified) | -61.4% (active) | -37.7% (active) | -62.8% (active) | -37.9% (active) | 52.3% | -22.9% (active) | -83.1% (active) | -45.5% (active) | -53.9% (active) | -80.5% (active) | 48.2% | -48.1% (active) | -56.6% (active) | -85.1% (active) |  |  | -85.4% (active) | 
9 | O=C1c2ccccc2C2N1CCC1CCc3ccccc3N12 (stereo unspecified) | 114% | 105% | 101% | 92% | 109% | 99.8% | 115% | 99.8% | 103% | 107% | 88.1% | 110% | 102% | 96.4% | 93.7% | 110% | 108% | 
10 | COC(=O)C(C)NC1=C(Cl)C(=O)C(NC(C)C(=O)OC)=C(Cl)C1=O (stereo unspecified) | 92.9% | 96.1% | 94.2% | 111% | 105% | 120% | 61.2% | 113% | 101% | 96.6% | 99.4% | 75.7% | 104% | 82.2% | 97.9% | 106% | 96.8% | 
11 | C/C(=C\C(=N\N=C(N)N)c1ccc(Cl)cc1)c1ccc(Cl)cc1 | -67.9% (active) | -40.2% (active) | -80.9% (active) | -75.5% (active) | -22.4% (active) | -60.6% (active) | -87.7% (active) | -50.9% (active) | -69.6% (active) | -79.6% (active) | -84.1% (active) | -62.9% (active) | -72.7% (active) | -78.4% (active) | -85.9% (active) | -87.3% (active) | -88.2% (active) | 
12 | COc1cc(C2CC(c3cccc(Nc4ccnc5cc(Cl)ccc45)c3)=NN2c2ccc(Cl)cc2)cc(OC)c1OC (stereo unspecified) | 55.9% | 47.8% | 55.2% | 80.2% |  | 39.7% | 83.3% | 64.8% |  | 30.8% | 81.7% | 8.15% (active) | 37.3% | 54.8% | 53% | 87.3% | 33.9% | 115
13 | O=C(Cn1nncc1CN1C(=O)CSC1=O)Nc1ccc(F)cc1 | 124% | 104% | 108% | 107% | 90.8% | 102% |  | 97.6% |  | 97.8% | 98.8% | 100% | 98.8% | 94.6% | 101% | 96.2% | 106% | 
14 | C=C(C)[C@@H]1CC[C@]2(C)[C@H](CC=C3[C@@H]4C[C@](C)(C(=O)N5CCN(C)CC5)CC[C@]4(C)CC[C@]32C)[C@@]1(C)CCC#N | 39.4% | 32% | 74.7% |  | 63.3% | 76.4% | 55.3% | 81.4% | 75.6% | 42.4% | 56.6% | 51.3% | 57.1% | 34.1% | 26.7% | 70.6% | 53.6% | 62.9
15 | CC(C)NC(=O)OCC#CCOC(=O)NC(C)C | 102% | 103% | 115% | 110% | 94.8% | 90.6% | 108% | 115% |  | 99.2% | 95.7% | 110% | 109% | 94.4% | 95.4% | 103% | 106% | 
16 | CCNS(=O)(=O)c1ccc(C)cc1 | 122% | 99.1% | 100% | 97.2% | 112% | 98.3% | 111% |  |  | 106% | 114% | 111% | 107% | 94.9% |  | 106% | 108% | 
17 | Cc1ccc(N=CNN=C(N)N)cc1 | 76.9% | 99.4% | 91% |  | 104% | 103% | 112% | 140% | 108% | 98.8% | 108% | 112% | 108% | 99% | 103% | 108% | 107% | 94.5
18 | CCCCCCCCNC(C)C(O)c1ccc(SC(C)C)cc1 (stereo unspecified) | -55% (active) | 14.8% | -5.31% (active) |  | 83.9% | 18.8% | -83% (active) | 49.2% | 47.8% | 49.6% | 59.9% | -40.8% (active) | -63.6% (active) | 54% | -96.9% (active) | -80.4% (active) | -72.1% (active) | 63.9
